Shown are actives, neighbours in structure and some others; about 19% of the full set was active somewhere.
TDP1 cell noCPT: qHTS for Inhibitors of human tyrosyl-DNA phosphodiesterase 1 (TDP1): qHTS in cells in absence of CPT; DT40 Tdp1-/- hTDP1 cells, no CPT, ATP luminescence, 48 h; Potency, µM (doses to about 46.2 µM), without a hit: top-dose activity change, negative = growth inhibition, actives largely listed as inhibitors; 15% of 420,000 active; AID 686978, 2013; note: potency is the fitted concentration of half-maximal effect; nearly all actives have a fitted effect of over 55% in size
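Seeded 400 DT40-hTDP1 cells/well (vehicle DMSO, no 20 nM CPT); pinned compounds; ≥48 hr at 37 °C; CellTiter-Glo luminescence as viability measure.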
HT1080 IDH1KD tx: qHTS for induction of synthetic lethality in tumor cells producing 2HG: qHTS for the HT-1080-IDH1KD cell line; HT-1080 IDH1 knockdown viability, ATP luminescence, 48 h; Potency, µM (series often up to 46.1 µM), inactives show at the highest dose activity, negative = toxicity, most hits filed as cytotoxic; 2% of 360,000 active; AID 686971, 2013;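 note: potency is the fitted concentration of half-maximal effect; 0% = DMSO wells and -100% = cell-free medium wells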
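Assay cells: HT-1080 with IDH1 knockdown, 750 per well, RPMI/5% FBS. Exposure: 48 h at 37 °C following 2 h pre-incubation. Read: CellTiter-Glo luminescence; fitted concentration-response, curve class assigned.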
HT1080-NT tox: qHTS for induction of synthetic lethality in tumor cells producing 2HG: qHTS for the HT-1080-NT fibrosarcoma cell line | HT-1080-NT fibrosarcoma viability, CellTiter-Glo ATP luminescence, 48 h | Potency, µM (highest dose often 46.1 µM), for inactives: top-dose activity, negative = less viability, actives largely listed as cytotoxic | 1.6% of 360,000 active;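 note: NT is the 2HG producing partner of a matched IDH1 knockdown line; potency is the fitted concentration of half-maximal effect; 0% = DMSO-treated cells and -100% = media-only wells without cells; nearly all actives have a fitted effect of over 55% in size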
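Viability of the 2HG-overproducing fibrosarcoma line after 48 hours of compound exposure at 37 degrees C was determined by luminescence with CellTiter-Glo, and concentration-effect curves were then fitted and categorized.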
TDP1 cell CPT: qHTS for Inhibitors of human tyrosyl-DNA phosphodiesterase 1 (TDP1): qHTS in cells in presence of CPT | 12% of 420,000 active | Potency, µM (top dose mostly 46.2 µM), for inactives: at the highest dose activity change, negative = growth inhibition, usual class: inhibitors | chicken DT40 Tdp1-/-;hTDP1 cells + 20 nM CPT, ATP luminescence, 48 h; note: potency is the fitted concentration of half-maximal effect; nearly all actives have a fitted effect of over 55% in size
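Cell growth measured by CellTiter-Glo luminescence after a minimum 48 h, 37 C compound exposure with 20 nM CPT in Tdp1-knockout DT40 cells stably expressing hTDP1, seeded 400/well; qHTS titration format.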
IL-1B inflam inh: qHTS for Inhibitors of Inflammasome Signaling: IL-1-beta AlphaLISA Primary Screen; THP-1 LPS/ATP IL-1B secretion, AlphaLISA, 16 h; active compounds read low; activity change, % at 57.5 µM; 4.7% of 360,000 active; in the data active = activity change below about -50%; inconclusive = mostly about -30% to -49%
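Secreted IL-1B measured by AlphaLISA bead assay after 16 h compound exposure of THP-1 cells; compounds (final up to 57.5 uM) added 1 h before LPS (250 ng/mL) and ATP (1.25 mM) stimulation; lower signal means less secretion.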
Numbers without * were called inactive; ? = inconclusive; · = not tested or not shown; [ ] = dose if it differs, or a comment. Unless noted, calls come from the whole dose curve; as a rule, active = well fitted curve in the direction sought with a large enough effect; inconclusive = small, poorly fitted or top-dose-only effect, or another doubt; inactive = no such curve, though single readings can be large; an effect the other way counts as inactive or inconclusive. Unless noted, % is set by controls: 0 for no effect and ±100 for the full control effect.

SMILES | TDP1 cell noCPT | HT1080 IDH1KD tx | HT1080-NT tox | TDP1 cell CPT | IL-1B inflam inh
C#CCOc1nc(OCC#C)nc(OCC#C)n1 | -23.3% | -0.7% | 2.5% | -5.8% | -13.4
O=C(c1cnccn1)N1CCC2(CC1)CN(c1cccc(-c3ccccc3)c1)C2 | ? | · | · | 18.4µM* | ·
COc1ccc2oc(C(=O)NCCc3ccccc3)c(C)c2c1 | ? | -2.0% | 4.3% | 0.1% | -27.3
CCN1CCN(c2nc3c(c(=O)[nH]c(=O)n3C)n2Cc2cccc(C)c2)CC1 | -13.4% | -8.5% | -11.9% | -3.3% | -10.6
O=C1c2ccccc2C(=O)c2c1ncn2-c1ccccc1 | 5.17µM* | -17.6% | ? | 5.8µM* | 42.7
C=CC[C@H](CC(=O)NCCO)C(=O)N[C@H](C)COC(=O)[C@@H](CC=C)Cc1ccc(F)cc1 | ? | 20.0% | 6.4% | ? | 22.9
CC(=O)C1CCC2C3CCC4=CC(=O)CC[C@]4(C)[C@@]3(F)C(O)C[C@]12C (stereo partly drawn) | ? | ? | ? | 13.5% | -24.0
O=C(C[C@@H]1C/C=C/CC[C@H](Cc2ccc(F)cc2)C(=O)OC[C@@H](Cc2ccccc2)NC1=O)N[C@H](CO)Cc1ccccc1 | ? | ? | ? | ? | 4.0
Cc1ccn2c(NC3CCCCC3)c(-c3ccc(SC4CCCCC4)cc3)nc2c1 | 23.1µM* | 2.0% | 8.9% | ? | 42.2
COc1ccc(O)c(/C=c2/sc3nc4cc(C)c(C)cc4n3c2=O)c1 | 16.4µM* | ? | ? | 16.4µM* | 15.1
O=C(Nc1cc(Cl)ccc1O)c1cc2nc(-c3ccc4c(c3)OCO4)cc(C(F)(F)F)n2n1 | ? | · | · | -25.0% | ·
CCCCOc1[nH]c2nc(-c3ccco3)n(Cc3ccco3)c(=N)c2c1C#N | 23.1µM* | 11.9% | 8.0% | ? | -82.5*
COc1cc2[nH]c(=O)n(CCC(=O)N3CCN(c4cccc(C)c4C)CC3)c(=O)c2cc1OC | ? | 16.2% | -4.2% | 23.1µM* | 33.6
N#C/C(=C(/O)COC(=O)c1cccnc1Cl)c1nc2ccccc2[nH]1 | 23.1µM* | 6.4% | 1.8% | 18.4µM* | 58.8
COC(=O)c1sc(-c2ccc(C(C)(C)C)cc2)cc1NC(=O)COCC(=O)O | ? | 20.6µM* | 16.4µM* | -3.2% | ·
COCCCNCCOCCOc1ccc(C)cc1Br | ? | -13.1% | -4.7% | -18.3% | -13.1
ON=C(CCc1ccccc1)CCc1ccccc1 | -10.3% | -1.4% | 1.3% | -5.5% | ?
CCOC(=O)C1=CCN(S(=O)(=O)c2ccc(Br)cc2)C1c1ccccc1 (stereo not drawn) | ? | -17.4% | -11.9% | -25.8% | 4.3
CCOc1cc(/C=N/Nc2nc(-c3cccs3)c(NC(C)=O)s2)ccc1O | 13µM* | -6.5% | -4.2% | -2.9% | -60.4*
COc1ccc(NC(=O)CN(C)C(=O)c2ccccc2CCc2ccccc2)cc1 | -24.5% | -3.1% | -7.6% | -20.7% | -52.2*
CN1C(=O)CC(C(=O)Nc2ccc(C(=O)O)cc2)SC1=Nc1ccc(Cl)cc1 (stereo not drawn) | -1.7% | · | · | 4.0% | ·
COc1cc(C(=O)Nc2ccc3c(c2)OCO3)ccc1OCc1c(C)noc1C | -27.8% | -25.6% | ? | 16.6% | -9.2
CC(Oc1ccc2c3c(c(=O)oc2c1)CCCC3)C(=O)NCc1ccncc1 (stereo not drawn) | ? | -4.1% | 0.0% | ? | -29.6
Clc1ccc(SCc2cc(N3CCOCC3)nc(-c3ccccn3)n2)cc1 | 3.26µM* | -17.3% | -5.8% | 5.8µM* | -11.7
COc1cccc(C2SCC(=O)N2c2ccc(C)cc2)c1OC (stereo not drawn) | ? | 8.4% | 8.9% | ? | -7.8
SMILES | TDP1 cell noCPT | HT1080 IDH1KD tx | HT1080-NT tox | TDP1 cell CPT | IL-1B inflam inh
c1ccc(-c2cc3ccccc3[nH]2)cc1 | -9.8% | -0.4% | 6.2% | -22.4% | 13.4
CCOc1ccc(OCCC(=O)Nc2cccc(S(=O)(=O)N3CCCC3)c2)cc1 | ? | -3.7% | 2.7% | ? | -3.5
CCCOc1ccc(C(=O)NNC(=S)NC(=O)c2cc(-c3ccccc3)nc3ccccc23)cc1 | ? | ? | ? | ? | 5.1
Cc1ccc2nc(NC(=O)CC3Oc4ccccc4NC3=O)sc2c1 (stereo not drawn) | 15.1% | -3.9% | -4.3% | 2.1% | 0.0
COCCNC(=O)c1cc2c(=O)n(C)c3ccccc3c2n1C | -14.4% | 12.9% | 10.1% | -10.4% | -6.0
CCOC(=O)c1c(-c2ccccc2)oc2ccc(O)c(CN3CCOCC3)c12 | 23.1µM* | ? | ? | 23.1µM* | 0.0
O=c1[nH][nH]cc1C=Nc1cc(Cl)ccc1O | ? | ? | -13.5% | 20.6µM* | -1.2
O=C(O)c1ccccc1C(=O)NCCCn1ccnc1 | 7.4% | 28.4% | 9.4% | 3.1% | -3.2
CC1(C)CNc2cc(N)ccc2S1 | -21.4% | -18.6% | -4.3% | 0.2% | 0.0
CCN(CC)CCNc1nc(C(F)(F)F)nc2c1nnn2Cc1ccccc1 | ? | ? | ? | -20.2% | -60.2*
Cc1cccc(-n2c(SCc3cc(=O)n4ccsc4n3)nc3ccccc3c2=O)c1 | 14.6µM* | 7.2% | 1.2% | ? | -2.8
Cc1ccc(S(N)(=O)=O)cc1NC(=O)c1ccc2c3c(cccc13)CC2 | ? | 5.5% | 0.9% | -15.6% | 28.8
CS(=O)(=O)c1ccc2nc(NC(=O)c3ccc(S(=O)(=O)NCC4CCCO4)cc3)sc2c1 (stereo not drawn) | 4.7% | -9.3% | 0.8% | ? | 47.2
CC(/C=C/c1ccco1)=N/NC(=O)c1ccccc1Cl | 16.4µM* | -8.9% | -9.2% | 23.1µM* | -21.8
Clc1ccc(N(CC2CO2)CC2CO2)cc1 (stereo not drawn) | 0.651µM* | -5.3% | 3.9% | 0.461µM* | -23.9
CCC(C)Sc1ccc([C@@H]2[C@H]3C(=O)N(C)C(=O)[C@H]3[C@]3(C(=O)OC)CCCN23)cc1 (stereo partly drawn) | 14.6µM* | 0.1% | 21.2% | ? | 28.1
C=CCN(C(=O)C1=NN(C2CCS(=O)(=O)C2)C(=O)CC1)c1nc(-c2ccc([N+](=O)[O-])cc2)cs1 (stereo not drawn) | 18.4µM* | -19.0% | -13.8% | -1.5% | -55.4*
Cc1cccc(N2CCN(C(=O)c3cccc(-n4c(C)nc5cccnc54)c3)CC2C)c1 (stereo not drawn) | 6.51µM* | · | · | 8.2µM* | ·
